# Data taken from PMC4336329 (PLoS ONE, 2015).
# About 14,000 (4.5%) of roughly 310,000 compounds showed an effect of 50% or more. Effects have a minus sign here. Only a selection was taken, and strong results are over-represented in it overall.
# Target: human ether-à-go-go-related gene (hERG) potassium channel (human, UniProt Q12809)
# Assay: primary screen, population patch clamp on CHO cells stably expressing hERG; higher = less effect of the substance
# 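Note: peak tail current of the secondary pulse compared with the same well before compound.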
# Sequence of human ether-à-go-go-related gene (hERG) potassium channel (Q12809 whole entry, looked up): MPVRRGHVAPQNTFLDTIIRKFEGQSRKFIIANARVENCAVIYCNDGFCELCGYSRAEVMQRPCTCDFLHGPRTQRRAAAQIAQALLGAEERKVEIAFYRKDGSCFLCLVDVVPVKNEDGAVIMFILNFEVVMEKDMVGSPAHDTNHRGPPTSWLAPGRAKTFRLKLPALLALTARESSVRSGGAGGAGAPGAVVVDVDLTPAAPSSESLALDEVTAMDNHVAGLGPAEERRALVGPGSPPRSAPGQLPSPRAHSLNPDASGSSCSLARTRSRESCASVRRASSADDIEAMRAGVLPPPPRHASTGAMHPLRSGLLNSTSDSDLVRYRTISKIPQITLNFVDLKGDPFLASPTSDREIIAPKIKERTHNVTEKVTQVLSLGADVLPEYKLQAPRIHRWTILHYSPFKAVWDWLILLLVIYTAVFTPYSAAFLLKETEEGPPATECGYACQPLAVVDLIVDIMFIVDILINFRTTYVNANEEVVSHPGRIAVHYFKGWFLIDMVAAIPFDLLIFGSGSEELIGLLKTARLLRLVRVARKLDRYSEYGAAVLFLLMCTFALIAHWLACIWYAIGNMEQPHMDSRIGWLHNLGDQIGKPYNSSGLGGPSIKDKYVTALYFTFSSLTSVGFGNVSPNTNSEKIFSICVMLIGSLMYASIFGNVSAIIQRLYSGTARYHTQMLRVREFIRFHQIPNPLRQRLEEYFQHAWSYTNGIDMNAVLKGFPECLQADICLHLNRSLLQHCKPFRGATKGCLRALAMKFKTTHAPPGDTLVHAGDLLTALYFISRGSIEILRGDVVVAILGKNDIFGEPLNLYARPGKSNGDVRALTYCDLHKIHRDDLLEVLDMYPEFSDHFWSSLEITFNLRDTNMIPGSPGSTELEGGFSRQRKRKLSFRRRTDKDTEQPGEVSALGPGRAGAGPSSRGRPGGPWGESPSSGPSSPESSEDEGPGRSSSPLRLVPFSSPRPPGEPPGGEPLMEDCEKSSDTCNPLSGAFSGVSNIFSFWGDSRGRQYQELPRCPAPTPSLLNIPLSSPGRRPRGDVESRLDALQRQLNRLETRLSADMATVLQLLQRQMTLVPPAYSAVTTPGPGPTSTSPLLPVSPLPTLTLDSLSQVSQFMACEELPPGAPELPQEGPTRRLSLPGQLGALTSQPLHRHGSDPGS
row,Compound,"hERG current change (%, negative = inhibition) at 10uM"
1,CCOc1cccc(CN2CCN(c3cccc(C(F)(F)F)c3)CC2)c1O,-46.6%
2,Cc1cccc(N2CCN(CCCNC(=O)C3CCCN(c4ncnc5c4nc4n5CCCCC4)C3)CC2C)c1 (stereo not shown),-67.8%
3,COc1cccc(NC(=O)NC2CCN(Cc3nnnn3Cc3ccc(F)cc3)CC2)c1,-53.2%
4,N#C/C(=C/c1ccc(O)cc1)C(=O)NCc1ccc(Cl)cc1,23.1%
5,CCN1CCN(S(=O)(=O)c2ccc(Cl)c(C(=O)N(C)C(c3ccccc3)c3ccccc3)c2)CC1,-50.5%
6,COc1ccc2nc(NC(=O)CSc3nnc(C)n3N)sc2c1,0.177%
7,CN1CCN(CCc2nc3cc(NC(=O)c4ccco4)ccc3n2C)CC1,4.18%
8,Cc1cc(C)n(-c2nc(NCCCN(C)C)c3c4c(sc3n2)COC(C)(C)C4)n1,-14.1%
9,COc1ccc(/C=C2\SC(=S)N(CCC(=O)NCCCn3ccnc3)C2=O)cc1,-28.5%
10,CC(C)C[C@H]1CN=C(Nc2ccccc2)N1CC1CCCCCC1,-60.6%
11,O=C(O)CCN1C(=O)c2ccc(Oc3ccc([N+](=O)[O-])cc3)cc2C1=O,4.85%
12,Cc1[nH]nc2c1C(c1ccco1)C(C#N)=C(N)O2 (stereo not shown),18.4%
13,Cc1ccccc1NC(=O)c1cccc(S(=O)(=O)Oc2ccc([N+](=O)[O-])cc2)c1,-24.5%
14,COc1ccc(CCN2CCCC(CN(C)C(=O)c3ccoc3)C2)cc1 (stereo not shown),-72.9%
15,Cc1ccc(-c2csc(N3CCN(CCCn4c(C(F)(F)F)nc5ccccc54)CC3)n2)cc1,-4.95%
16,CC(=O)c1ccc(N2CCN(S(=O)(=O)c3c(C(=O)N4CCCCC4)c(C)n(C)c3C)CC2)cc1,-2.75%
17,CC(C)CC(=O)N1CCC(N(CCc2ccccc2)Cc2ccccc2)CC1.O=C(O)C(=O)O,-46.8%
18,Cc1cc(C)n(-c2nc(SCC(=O)O)c3c4c(sc3n2)CCCC4)n1,6.68%
19,COc1ccc(-c2nnc(OC)c3ccccc23)cc1,-7.99%
20,O=C(CCN1CCN(Cc2ccccc2)CC1)Nc1cccc(Br)c1,-63%
21,CCOC(=O)C1(Cc2cccc(F)c2)CCN(Cc2cnn(CC)c2C)CC1,-16.6%
22,NC(=O)Nc1ccc(Oc2c(F)c(F)c(F)c(F)c2F)cc1,-11.5%
23,O=C1C(Cl)=C(Nc2ccccc2O)C(=O)N1c1ccccc1,0.891%

row,Compound,"hERG current change (%, negative = inhibition) at 10uM"
1,COc1ccccc1CCNC(=O)C1CCC(=O)N(Cc2ccccc2OC)C1 (stereo not shown),-13.2%
2,COc1cc2c(c3oc(=O)cc(CC(=O)O)c13)CCC(C)(C)O2,-5.45%
3,O=C(N/N=C\c1cccc(F)c1)c1ccc(Cn2cc(Br)c([N+](=O)[O-])n2)o1,-33.9%
4,COc1cc(C(=O)Nc2cc(C)cc(C)c2)c(-n2cnnn2)cc1OC,14.7%
5,CN1CCCN(C(=O)COc2cccc(C(F)(F)F)c2)CC1,-0.603%
6,CCOc1ccc(-n2c(-c3ccc(Cl)cc3)c[n+]3c2SCC3)cc1.[Br-],-80.9%
7,COc1ccc(S(=O)(=O)N2Cc3ccccc3CC2C(=O)O)cc1 (stereo not shown),-13.1%
8,Cc1nc2ccccc2c(=O)n1NC(=O)/C=C/c1ccc(Br)cc1,-1.3%
9,CC1CC(C)CN(c2ncnc3c2cnn3-c2ccc(Cl)cc2)C1 (stereo not shown),3.17%
10,c1ccc(-n2cccc2)c(N2CCCCC2)c1,3.76%
11,COc1ccc(C(=O)Nc2c3c(nn2C(C)(C)C)CS(=O)(=O)C3)cc1OC,13.1%
12,Cc1ccc(-c2noc(Cn3cc(S(=O)(=O)N4CCCC4)ccc3=O)n2)cc1,8.62%
13,O=C(COC(=O)C12CC3CC(CC(O)(C3)C1)C2)NCCc1ccc(Cl)cc1,-10.8%
14,O=C(Cn1c(=O)oc2cc(S(=O)(=O)N3CCCC3)ccc21)N1CCc2ccccc2C1,-32.3%
15,CSc1ccc(CN2CCN(C(=O)COc3ccc(C)cc3)CC2)cc1.O=C(O)C(=O)O,-60.4%
16,COC(=O)c1cc(NC(=O)CN(c2ccccc2OC)S(=O)(=O)c2ccccc2)ccc1Cl,1.44%
17,CCCn1c(N)c(Sc2ccc(C)cc2)c(=O)n(CCC)c1=O,-14.3%
18,COC(=O)CSc1nnc(COc2ccc([N+](=O)[O-])cc2)n1C,-47.6%
19,Cc1cc(C)cc(NC(=O)CSc2nnc(-c3cc(C)[nH]n3)n2N)c1,12.5%
20,O=C(O)C1(c2ccccc2)CCN(S(=O)(=O)c2cccs2)CC1,5.95%
21,CCOC(=O)C1CCCN(C(=O)Cc2ccc(Cl)cc2)C1 (stereo not shown),6.9%
22,CCc1ccc(CN2CCC(n3nccc3NC(=O)c3ccc4c(c3)OCO4)CC2)cc1,-72%
23,O=C(Nc1cccc([N+](=O)[O-])c1)c1ccc2c(c1)OCCO2,11.9%

row,Compound,"hERG current change (%, negative = inhibition) at 10uM"
1,Cc1cccc(CSc2nnc(CCNC(=O)OC(C)(C)C)o2)c1,-7.22%
2,O=C(COC(=O)CNC(=O)c1ccc(F)cc1)Nc1cccc(S(=O)(=O)N2CCCC2)c1,-12%
3,CCCCCCCNC(=O)C1(CC2CC(c3ccc(Cl)cc3)=NO2)CCN(C(=O)C2(C)CC2)CC1 (stereo not shown),-55.8%
4,COC(=O)c1ccc(CC(=O)c2c(C)cc(O)cc2O)o1,0.801%
5,CN(CCCNC(=O)c1cccn2c(=O)c3ccccc3nc12)Cc1ccccc1,-74.1%
6,COC(=O)c1nc2ccccn2c1F,13.2%
7,CCOC(=O)N/N=C(\C)c1ccc(Oc2ncccn2)cc1,17.1%
8,CCS(=O)(=O)Nc1ccc(C2=NN(C(=O)c3ccco3)C(c3cccs3)C2)cc1 (stereo not shown),-1.38%
9,O=C(O)c1ccc(NS(=O)(=O)c2ccc(Cl)c(Cl)c2)cc1O,-1.71%
10,COC(=O)CS(=O)(=O)c1cc(Br)cc2c1N(C(C)=O)CC2,5.36%
11,Cc1sc2ncnc(N3CCN(S(=O)(=O)c4ccccc4)CC3)c2c1C,-18.6%
12,Cc1ccc(C)c(-n2c(SCC(=O)Nc3nnc(C)s3)nnc2-c2ccoc2C)c1,5.96%
13,O=C(CN1CCc2ccccc2C1)Nc1ccccc1N1CCCCCC1.O=C(O)C(=O)O,-5.79%
14,Cn1cc(CCNCc2cn[nH]c2-c2ccc(-c3ccccc3)cc2)cn1,-64.8%
15,S=C(NCCc1ccccc1)N1CCN(C2CCCCC2)CC1,-63.4%
16,O=C(Nc1cccc(O)c1)c1noc2c1CCCCC2,-8.56%
17,COC(=O)CCc1sc(NC2CCCCC2)nc1-c1ccc(OC)cc1,8.55%
18,Cc1cc(C(=O)N2CCN(c3ccc([N+](=O)[O-])cc3)CC2)c(C)o1,-73.5%
19,Cc1ccc(-c2nn(C)c(=O)c3ccccc23)cc1CN1CCOCC1,-1.21%
20,COCCn1cnc2c(c1=O)c1nc3ccccc3nc1n2/N=C/c1ccco1,-7.29%
21,CC(C)(C)c1ccc(C(=O)C2CCCN(C(=O)C3CCOCC3)C2)cc1 (stereo not shown),-7.14%
22,CCOc1cc2c(cc1OCC)-n1cccc1C(c1ccc(OC)c(OC)c1)NC2.Cl (stereo not shown),-30.2%
23,Cc1cc(NCC(C)C)n2ncnc2n1,14%

row,Compound,"hERG current change (%, negative = inhibition) at 10uM"
1,COc1ccc(Cc2nnc(SCC(=O)Nc3ccc(N4CCOCC4)cc3)n2C)cc1,8.93%
2,O=C1CC(N2CCOCC2)C(=O)N1CCc1ccccc1 (stereo not shown),6.86%
3,CC1CCCC(C)N1CCCNC(=O)c1ccc2nc(N3CCOCC3)sc2c1 (stereo not shown),-10.3%
4,O=C(NCCc1nc2ccccc2[nH]1)c1ccco1,2.94%
5,COc1ccccc1CCN1CCCC(CN(C)C(=O)c2ccco2)C1 (stereo not shown),-68.9%
6,CCCn1c2ccccc2c2cnn(CC(=O)NC(C)CC)c(=O)c21 (stereo not shown),7.84%
7,COc1ccc(Nc2cc(C)nc3c(C)cccc23)cc1OC,-21.3%
8,CC(C)Cc1ccc(CN2CCCC(NC(=O)c3cnc4ccccn4c3=O)C2)cc1 (stereo not shown),-71.8%
9,Cc1cccc(CN2CCN(C(=O)Cc3ccccc3)CC2)c1.O=C(O)C(=O)O,4.99%
10,Cc1ccccc1-n1nc2c(c1NC(=O)c1ccc(Br)o1)CSC2,-7.03%
11,O=C(NCc1ccccc1CN1CCCC1)c1cc2cc(Cl)ccc2o1,-74.6%
12,O=[N+]([O-])c1cc(C(F)(F)F)cc([N+](=O)[O-])c1NCCCNc1ccc([N+](=O)[O-])c2cccnc12,14.4%
13,CCCC1(c2ccccc2)NC(=O)N(CC(=O)Nc2cc(S(=O)(=O)N3CCOCC3)ccc2Cl)C1=O (stereo not shown),-22.6%
14,CCOC(=O)c1cnn(CCOC(=O)C(C)(C)C)c1NC(=O)C(C)(C)C,12.8%
15,O=C(Nc1ccccc1N1CCCC1)C1CCN(C(=O)c2ccc(Cl)cc2)CC1,-59.8%
16,CN(C)N1C(=O)CC(C)(c2ccc([N+](=O)[O-])cc2)C1=O (stereo not shown),-0.575%
17,CCCCCCn1c(SCC(C)C)nc2c1c(=O)[nH]c(=O)n2C,10.3%
18,COc1ccccc1/C=C/C(=O)OCC(=O)c1cc(C)n(C)c1C,-0.348%
19,O=C(O)CC1S/C(=N\N=C2\C(=O)Nc3ccccc32)N(c2ccc(O)cc2)C1=O (stereo not shown),-53.7%
20,CCCN(C(=O)c1cnccn1)c1c(N)n(Cc2ccccc2)c(=O)[nH]c1=O,0.0848%
21,Cc1ccsc1C(=O)C1CCCN(Cc2cc3ccccc3o2)C1 (stereo not shown),-23.7%
22,O=C(Nc1cccnc1)c1ccc(C(=O)Nc2cccnc2)cc1,29.7%
